Calls of active or inactive are those of the source.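 How the source made its calls, unless noted: active means inhibition above 20% together with a positive visual image hit; inconclusive means visual image hit but inhibition not above 20%; inactive means no visual image hit.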

Assay [1] can be described thus: inhibitors of TNFa-induced NFkB p65 translocation, primary screen, imaging, HUVEC, MLSMR starter and 10KST1 sets (AID 438).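 Further: compound added about 3h40 before a 20 min TNFalpha stimulation.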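 On inhibition: signal is the nuclear over cytoplasmic p65 intensity ratio per well.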 To be noted: HUVEC TNFa-induced p65 nuclear translocation; cell count: measured here: nuclei count (cytotoxicity indicator), at 2.08 µM; inhibition: at 2 µM, stronger effect = higher value, 0% TNFa-plus-vehicle, 100% no-TNFa wells.
Assay [2] in a line: reduction of polyQ htt aggregates in cells – imaging, exon1htt(103Q)mCFP cells, high-content imaging, primary screen (AID 483;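 active means visual image review flags a hit and inhibition of aggregation exceeds 20%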;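 further: compound exposure lasted 3 days before fixation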;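 on nuclei count: percent of the per-plate median nuclei count of sample wells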). To be noted: exon1htt(103Q)mCFP cell line, aggregate imaging, at 2 µM; inhibition of aggregation: stronger effect = higher value; nuclei count: measured here: cell count, toxicity.
Assay [3] can be described thus: endothelial E-selectin expression blockers – imaging, HUVEC, immunofluorescence, MLSMR starter and 10KST1 sets, primary screen (AID 487;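 active means visually confirmed hit in the image check and inhibition above 20%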;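 on inhibition: signal is fraction of cell area covered by stained E-selectin grains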;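 on nuclei count: 100% = median nuclei count of all wells on the same plate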). The following applies: HUVEC TNFalpha-induced E-selectin immunofluorescence imaging, at 2 µM; inhibition: stronger effect = higher value; nuclei count: measured here: cell number, toxicity.
Assay [4] addresses Voltage-gated potassium channel subunit beta-2 (Rattus norvegicus) (UniProt P62483). Briefly: inhibitors of rat Kvbeta2 reductase activity – biochemical, NADPH fluorescence, primary screen (AID 622;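 active means fluorescence slope higher than the sample average by over 3 SD, cut at about -0.22 in these data, passing the limit was not always enough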;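 further: slope of raw intensity against log time taken from 70 to 1610 s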). The following applies: recombinant KvBeta, 4-cyanobenzaldehyde reduction, at 10 µM, stronger effect = higher value.
Assay [5] shares this target. The assay can be described thus: enhancers of rat Kvbeta2 NADPH turnover – biochemical, NADPH fluorescence, primary screen (AID 623;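 active means NADPH fluorescence slope more negative than the mean of all samples by about 3 SD, 99.7% confidence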;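 further: fluorescence intensity change per second fitted from 20 to 320 s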). To be noted: Recombinant KvBeta, NADPH fluorescence decrease slope, 10 min; at 10 µM; stronger effect = lower value.
Assay [6] deals with Alpha-2C adrenergic receptor (Homo sapiens) (UniProt P18825). Briefly: compounds altering alpha2C-coupled GIRK flux – cell-based, HEK293 alpha2C/GIRK1/2, thallium flux, primary screen (AID 624;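 active means fluorescence slope after compound addition differing from the mean of all screened samples at 99.7% confidence, in either direction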;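 further: slope of fluorescence ratio to pre-addition baseline per second over 15 to 24 s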). The following applies: thallium flux BTC fluorescence, at 10 µM, actives lie on both sides.
Chain of Alpha-2C adrenergic receptor (Homo sapiens) (P18825 whole entry, looked up): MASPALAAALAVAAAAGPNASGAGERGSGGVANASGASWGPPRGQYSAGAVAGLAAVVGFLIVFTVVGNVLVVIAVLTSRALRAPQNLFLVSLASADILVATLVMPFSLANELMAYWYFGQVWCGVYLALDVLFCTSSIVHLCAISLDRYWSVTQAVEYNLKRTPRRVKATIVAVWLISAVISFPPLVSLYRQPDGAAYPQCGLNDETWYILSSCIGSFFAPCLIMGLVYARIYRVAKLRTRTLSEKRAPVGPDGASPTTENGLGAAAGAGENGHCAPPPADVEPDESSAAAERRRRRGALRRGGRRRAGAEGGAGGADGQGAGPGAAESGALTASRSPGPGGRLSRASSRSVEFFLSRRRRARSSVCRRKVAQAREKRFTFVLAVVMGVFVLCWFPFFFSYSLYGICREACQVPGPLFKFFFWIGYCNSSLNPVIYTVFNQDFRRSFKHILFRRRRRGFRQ
Assay [7] can be described thus: blockers of RIG-like receptor reporter activation – cell-based, Sendai virus stimulus, luciferase, 10K MLSCN set, TLR/RLR signaling modifier project, primary screen (AID 602276;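 active means inhibition at or above 50% at 10 µM; inactive means inhibition below 50%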;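 further: firefly luciferase from ISG56 promoter only with Renilla not read in this screen; 0% = Sendai virus plus DMSO and 100% = medium plus DMSO without virus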). To be noted: HEK293 RL24 IRF3 luciferase reporter, at 10 µM, stronger effect = higher value.
A short description of assay [8]: TLR3 IRF3 reporter activation blockers – cell-based, poly I:C stimulus, luciferase, 10K MLSCN set, primary screen (AID 602277;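 active means inhibition of the reporter signal at or above 50%; inactive means inhibition below 50%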). The following applies: HEK293-TLR3 RL24 IRF3 luciferase reporter, at 10 µM, stronger effect = higher value.

Chain of Voltage-gated potassium channel subunit beta-2 (Rattus norvegicus) (P62483 whole entry, looked up): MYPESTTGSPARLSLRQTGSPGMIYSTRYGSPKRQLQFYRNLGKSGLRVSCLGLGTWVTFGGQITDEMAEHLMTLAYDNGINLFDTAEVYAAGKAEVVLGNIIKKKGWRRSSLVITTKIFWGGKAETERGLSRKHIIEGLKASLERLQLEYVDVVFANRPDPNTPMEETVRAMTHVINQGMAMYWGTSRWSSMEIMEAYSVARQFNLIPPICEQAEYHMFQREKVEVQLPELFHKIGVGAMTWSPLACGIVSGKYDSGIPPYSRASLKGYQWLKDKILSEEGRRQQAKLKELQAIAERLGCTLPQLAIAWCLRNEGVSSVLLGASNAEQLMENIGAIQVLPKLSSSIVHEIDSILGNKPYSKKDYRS

On to `COc1ccccc1N1CCN(C(=O)c2c(-c3c(Cl)cccc3Cl)noc2C)CC1`, for which the cell count in assay [1] came out at 652. Further, the inhibition in assay [1] is -11.7% (inactive); in assay [3], -24.6% (inactive); in assay [7], 18.3% (inactive); in assay [8] it was 38.3% (inactive). For the same compound, the inhibition of aggregation in assay [2] is 3.7% (inactive). In addition, the values for the nuclei count in assay [2] and in assay [3] were 90.6% and 110%, respectively. In addition, the fluorescence slope in assay [4] was -0.377 (inactive). Also, in assay [5], the NADPH fluorescence slope was -2.9e-05 (inactive). The slope in assay [6] is 0.00504 (inactive).
As for `O=c1[nH]cnc2c1C1(CCCC1)Cc1ccccc1-2`, the cell count in assay [1] was 381. In addition, the inhibition in assay [1] was -10.6% (inactive); in assay [3], -22.8% (inactive); in assay [7] it was 9.37% (inactive); in assay [8] it was 35.4% (inactive). In assay [2], the inhibition of aggregation was 19.5% (inactive). Also, the nuclei count in assay [2] was 87%; in assay [3], 110%. Moreover, the fluorescence slope in assay [4] is -0.274 (inactive). Also, the NADPH fluorescence slope in assay [5] was -1.9e-05 (inactive). In assay [6], the slope is 0.00586 (inactive).
Consider `CCCOc1ccc(N2CC(C(=O)Nc3ccc4c(c3)OCO4)CC2=O)cc1` (centres undefined), for which, in assay [1], the cell count was determined as 520. In addition, the inhibition in assay [1] was -5% (inactive); in assay [3], -12.8% (inactive); in assay [7], 3.94% (inactive); in assay [8], 6.03% (inactive). The inhibition of aggregation in assay [2] was 14.9% (inactive). In addition, the nuclei count in assay [2] is 81%; in assay [3], 81.9%. Further, the fluorescence slope in assay [4] is -0.444 (inactive). The NADPH fluorescence slope in assay [5] was -2.5e-06 (inactive). For the same compound, in assay [6], the slope is 0.00561 (inactive).
For the compound `CC(=O)Nc1ccc(S(=O)(=O)Nc2nc3ccccc3nc2N2CCCC2)cc1`, the cell count in assay [1] was 369. The inhibition in assay [1] was 3.2% (inactive); in assay [3], -42.3% (inactive); in assay [7], 20.8% (inactive); in assay [8], 21.3% (inactive). The inhibition of aggregation in assay [2] was 10.6% (inactive). Also, the nuclei count in assay [2] is 106%; in assay [3] it was 128%. Further, the fluorescence slope in assay [4] is -0.593 (inactive). In addition, in assay [5], the NADPH fluorescence slope was 2.1e-06 (inactive). The slope in assay [6] was 0.00326 (inactive).
For `COc1cc2c(N3CCOCC3)cc(O)c(CC(=O)Nc3ccccc3)c2cc1OC`, the cell count in assay [1] was 217. In addition, the inhibition in assay [1] is 2.5% (inactive); in assay [3] it was -63.7% (inactive); in assay [7], -3.63% (inactive); in assay [8], 7.05% (inactive). Also, the inhibition of aggregation in assay [2] was 0.7% (inactive). Besides, the results for the nuclei count in assay [2] and in assay [3] were 107% and 101%, respectively. For the same compound, the fluorescence slope in assay [4] is -0.344 (inactive). The NADPH fluorescence slope in assay [5] is -3.7e-06 (inactive). The slope in assay [6] was 0.00641 (inactive).
Consider `COc1cccc(Cn2c(-c3nonc3N)nc3ccccc32)c1`, for which, in assay [1], the cell count came out at 306. The inhibition in assay [1] was -4.8% (inactive); in assay [3], -97% (inactive); in assay [7], 7.76% (inactive); in assay [8], 57.2% (active). In assay [2], the inhibition of aggregation was -97% (inactive). In addition, the nuclei count in assay [2] was found to be 1.8%; in assay [3], 113%. In addition, the fluorescence slope in assay [4] was -0.556 (inactive). Besides, the NADPH fluorescence slope in assay [5] is -8.2e-05 (inactive). Besides, the slope in assay [6] is 0.00614 (inactive).
With `COc1ccccc1OCC(=O)N1CCN(c2ccccc2OC)CC1`, the cell count in assay [1] was 471. Further, the inhibition in assay [1] was 3% (inactive); in assay [3], 35.1% (inactive); in assay [7], -19.3% (inactive); in assay [8], -1.87% (inactive). In addition, the inhibition of aggregation in assay [2] is 5.3% (inactive). In addition, the nuclei count in assay [2] came to 108%; in assay [3] it was 107%. In assay [4], the fluorescence slope is -0.6 (inactive). In assay [5], the NADPH fluorescence slope was -1.5e-05 (inactive). Moreover, the slope in assay [6] is 0.00684 (inactive).
As to `CCOCCn1c(CN2CCN(CC)CC2)nc2c1c(=O)n(C)c(=O)n2C`, the cell count in assay [1] stood at 638. The inhibition is 2.9% (inactive) in assay [1], -15.7% (inactive) in assay [3], 4.19% (inactive) in assay [7] and 33.7% (inactive) in assay [8]. Further, the inhibition of aggregation in assay [2] is 12.8% (inactive). The figures for the nuclei count in assay [2] and in assay [3] were 92.7% and 110%, respectively. Moreover, the fluorescence slope in assay [4] was -0.568 (inactive). In addition, the NADPH fluorescence slope in assay [5] is -2.7e-05 (inactive). Moreover, in assay [6], the slope was 0.0075 (inactive).
Regarding `CCc1ccc(CCC(=O)Nc2ccc(C)c(C)c2)o1`, in assay [1], the cell count was determined as 255. For the same compound, the inhibition in assay [1] is 5.2% (inactive); in assay [3], -34.3% (inactive); in assay [7] it was -22.6% (inactive); in assay [8], -50% (inactive). Moreover, the inhibition of aggregation in assay [2] is -4.6% (inactive). Moreover, the nuclei count in assay [2] turned out to be 80.2%; in assay [3], 99.6%. The fluorescence slope in assay [4] is -0.4 (inactive). In addition, the NADPH fluorescence slope in assay [5] was -5.2e-05 (inactive). In addition, in assay [6], the slope is 0.006 (inactive).
As to `O=C(COc1ccccc1)Nc1nc2ccccc2[nH]1`, in assay [1], the cell count is 626. The inhibition in assay [1] is -2.6% (inactive); in assay [3], 0.2% (inactive); in assay [7], -49.9% (inactive); in assay [8], -93.8% (inactive). In addition, the inhibition of aggregation in assay [2] was 2.7% (inactive). For the same compound, the nuclei count in assay [2] amounted to 114%; in assay [3] it was 119%. In addition, the fluorescence slope in assay [4] is -0.45 (inactive). Moreover, the NADPH fluorescence slope in assay [5] was -6.8e-05 (inactive). In addition, the slope in assay [6] is 0.00605 (inactive).
For `COCCCn1c(SCC(=O)Nc2cccc(C)n2)nnc1-c1ccco1`, the cell count in assay [1] came out at 601. In addition, the inhibition is -10.2% (inactive) in assay [1], 73.4% (inactive) in assay [3], 18.6% (inactive) in assay [7] and 16.6% (inactive) in assay [8]. Also, the inhibition of aggregation in assay [2] is 21.7% (inactive). Further, the nuclei count in assay [2] worked out at 85.3%; in assay [3], 64.2%. Besides, the fluorescence slope in assay [4] is -0.612 (inactive). Further, the NADPH fluorescence slope in assay [5] is -2.9e-05 (inactive). In addition, in assay [6], the slope was 0.00331 (inactive).
Take `CC(C)COC(=O)N(C)c1ccc(C(O)(C(F)(F)F)C(F)(F)F)cc1`: the cell count in assay [1] stood at 744. Besides, the inhibition in assay [1] was -12.4% (inactive); in assay [3], -56.8% (inactive); in assay [7], -9.85% (inactive); in assay [8], -5.85% (inactive). In assay [2], the inhibition of aggregation is -7.8% (inactive). For the same compound, the nuclei count in assay [2] was 116%; in assay [3], 112%. In addition, in assay [4], the fluorescence slope is -0.618 (inactive). The NADPH fluorescence slope in assay [5] was -4.8e-06 (inactive). In assay [6], the slope is 0.00749 (inactive).
Regarding `CCCC1(C(=O)OCC)NC(c2ccc(N(C)C)cc2)C2C(=O)N(c3ccc(F)cc3)C(=O)C21` (centres undefined), the cell count in assay [1] was found to be 505. Moreover, the inhibition was -10% (inactive) in assay [1], 1.4% (inactive) in assay [3], 8.99% (inactive) in assay [7] and 23.9% (inactive) in assay [8]. The inhibition of aggregation in assay [2] is 30.1% (inactive). Further, the values for the nuclei count in assay [2] and in assay [3] were 69.8% and 134%, respectively. In assay [4], the fluorescence slope was -0.398 (inactive). For the same compound, in assay [5], the NADPH fluorescence slope is 1e-06 (inactive). In assay [6], the slope was 0.00411 (inactive).
On to `O=C(O)c1cc(-c2ccccc2Cl)n[nH]1`, for which the cell count in assay [1] turned out to be 240. The inhibition was 8% (inactive) in assay [1], -51% (inactive) in assay [3], 11.2% (inactive) in assay [7] and 22.8% (inactive) in assay [8]. Besides, the inhibition of aggregation in assay [2] is -10.1% (inactive). Further, the nuclei count came to 109% in assay [2] and 97.9% in assay [3]. The fluorescence slope in assay [4] was -0.604 (inactive). Moreover, the NADPH fluorescence slope in assay [5] was -2e-05 (inactive). In assay [6], the slope was 0.00669 (inactive).

These data come from PubChem BioAssay.
